Shiga toxin inh: blocks Shiga toxin action in Vero cells; Vero cells, Shiga toxin protein synthesis inhibition reporter; inhibition, % at 38.7 µM; 290,000 tested, 9.2% active; AID 2315; in the data active means inhibition mostly above about 28%, no sharp cut-off; inactive means mostly below about 43%; further: 0% is about no effect
Pf growth 48h: P. falciparum growth inhibition at 48 hours (one generation) | P. falciparum luciferase growth in erythrocytes, 48 h | 310,000 tested, 5.9% active | Potency, µM (top dose mostly 28.7 µM), inactives show at the highest dose activity change, negative = inhibition, hits mostly inhibitors | AID 504832; further: potency means the concentration at half of the fitted maximal effect; on the % scale 0 is the no-effect control and ±100 the full control effect
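Parasite viability was followed by luminescence of a genomically integrated firefly luciferase. Cultures held 0.1% parasitemia at 2% hematocrit (final), incubated under 5% CO2 at 37 C.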
LmPK inh: LmPK (Leishmania mexicana) enzyme inhibition. purified LmPK, Kinase-Glo ATP luminescence, 1 h. 290,000 tested, 0.37% active. AID 1721. Potency, µM (series often up to 57.5 µM), without a hit: at the highest dose activity change, negative = inhibition, actives largely listed as inhibitors; further: potency means the concentration at half of the fitted maximal effect; on the % scale 0 is the no-effect control and ±100 the full control effect
Target sequence (Q27686 whole entry, looked up): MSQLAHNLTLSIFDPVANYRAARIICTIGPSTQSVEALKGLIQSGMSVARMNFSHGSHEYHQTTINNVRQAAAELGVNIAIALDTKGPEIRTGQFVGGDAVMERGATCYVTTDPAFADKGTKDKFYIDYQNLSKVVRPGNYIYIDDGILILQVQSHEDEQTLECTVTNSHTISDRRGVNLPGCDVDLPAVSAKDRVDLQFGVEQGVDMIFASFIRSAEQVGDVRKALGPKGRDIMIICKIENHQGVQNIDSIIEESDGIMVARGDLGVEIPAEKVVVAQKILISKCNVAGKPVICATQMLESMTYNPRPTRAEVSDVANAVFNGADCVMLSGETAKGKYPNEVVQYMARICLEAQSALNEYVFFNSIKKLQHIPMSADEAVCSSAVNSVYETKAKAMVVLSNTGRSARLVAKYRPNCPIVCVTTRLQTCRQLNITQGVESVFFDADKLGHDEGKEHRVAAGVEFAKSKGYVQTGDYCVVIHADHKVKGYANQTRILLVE
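Purified LmPK (0.1 nM) with 0.5 mM PEP and 0.1 mM ADP in imidazole buffer pH 7.2 with MgCl2/KCl, 1 h at room temperature. ATP formed was read by luciferase luminescence and normalized to no-enzyme and uninhibited controls.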
Cycloheximide cs: affects cycloheximide protein synthesis inhibition readout, counter-screen; cell reporter, cycloheximide protein synthesis inhibition counterscreen; max response, %; 300,000 tested, 12% active; AID 2314; in the data active means max response mostly above about 13%, no sharp cut-off; inactive means mostly below about 14%; further: read at 38.3 µM for the half of the compounds with a filed dose; 0% is about no effect
Pf growth 96h: P. falciparum growth inhibition at 96 hour, primary screen for plastid delayed-death inhibitors; P. falciparum luciferase reporter growth, 96 h; Potency, µM (series often up to 28.7 µM), for inactives: at the top dose activity change, negative = inhibition, most hits filed as inhibitors; 320,000 tested, 6.9% active; AID 504834; further: potency means the concentration at half of the fitted maximal effect; on the % scale 0 is the no-effect control and ±100 the full control effect
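Cell-based qHTS: luciferase-tagged P. falciparum in erythrocytes (2% hematocrit, 0.05% parasitemia final) incubated with compounds for 96 hours, 37 C, 5% CO2; luciferase detection reagent then added and luminescence measured.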
* = called active by the depositor; ? = inconclusive; . = no result shown. The list is not random: actives were taken first. Their share in the collection is about 22%. Unless noted, the call rests on the fitted dose curve; in most records, active means well fitted inhibition curve with a large enough effect; inconclusive means small, poorly fitted or top-dose-only effect, or another doubt; inactive means no such curve, though single readings can be large or run the other way.

SMILES	Shiga toxin inh	Pf growth 48h	LmPK inh	Cycloheximide cs	Pf growth 96h
CC1(C)N(O)C2CCCCC2N1O (stereo not given)	17	0.037µM*	-3%	13	?
COc1ccc2nc3ccccc3nc2c1N	159*	149%	?	49*	39%
Cc1cc(/C=C2\C(=N)N3C(SCc4ccccc4)=NSC3=NC2=O)c(C)n1Cc1ccccc1	-13	.	0%	-4	21%
CCCn1nnc(NC(=O)Cc2ccccc2)n1	-26	9%	2%	-3	38%
Cc1ccc2[nH]c(=O)c(C(c3nnnn3CC3CCCO3)N3CCc4ccccc4C3)cc2c1 (stereo not given)	-14	-13%	0%	9	14%
CCN(Cc1ccccc1)C(=O)CS(=O)(=O)c1ccccc1	18	15%	-1%	10	42%
CC(=O)Nc1ccc(OS(=O)(=O)c2ccc(Cl)cc2)cc1	40*	?	1%	12	28%
CC(=O)c1cccc(NC(=O)COC(=O)[C@@H](NC(=O)OCc2ccccc2)C(C)C)c1	-11	1%	-1%	-7	-10%
CC(C)OC(=O)c1cccc(C(=O)O)n1	-10	-1%	1%	-2	41%
Cn1cc(-c2nnnn2-c2cccc(C(F)(F)F)c2)c(C(F)(F)F)n1	16	?	23%	-3	-31%
CCOC(=O)CSc1nc2nc(C)cc(C)n2n1	2	5%	3%	0	40%
COc1cc(Cl)ccc1OCc1cc(C(=O)N(C)C2CC(C)(C)NC(C)(C)C2)no1	-3	-4%	0%	-2	31%
CCOc1ccccc1OCC(=O)OCc1csc(CC(=O)Nc2ccccc2C)n1	.	-7%	.	.	13%
C/C(=N\NC(=O)c1ccc(N(C)C)cc1)c1cccnc1	44	29%	-2%	23*	-22%
Cc1ccc(C(=O)OCC(=O)Nc2ccccc2)cc1NC(=O)c1ccco1	54	20%	-4%	11	31%
O=C(CSc1nnc(-c2ccc(Cl)cc2)n1Cc1ccco1)c1cccs1	44*	?	0%	58*	?
O=C(Cn1c(=O)c2c(ncn2Cc2ccccc2)n(Cc2ccccc2)c1=O)NC1CC1	-15	?	-1%	-4	?
CN(C(=O)c1ccc(NC(=O)Cc2ccc(NC(=O)C3CCN(C(=O)C4CCC4)CC3)cc2)cc1)C1CC1	.	?	.	.	9.3µM*
COc1ccccc1CC(=O)N1CCN(c2ccccc2F)CC1	-2	26%	-6%	-3	?
CSC1=NSC2=NC(=O)/C(=C\c3coc4ccccc4c3=O)C(=N)N12	-7	-10%	5%	-2	-3%
CCOC(=O)c1ccccc1NC(=O)c1cn(CC)c2nc(C)ccc2c1=O	64*	266%	13%	40*	-5%
Cc1cc(/C=C(\C#N)C(=O)OCC#N)c(C)n1CC(C)C	59*	14%	0%	28*	?
Cc1ccc(C(=O)OCC(=O)c2ccc[nH]2)s1	76*	116%	-10%	30*	43%
COc1cc(C=O)cc(OC)c1OS(=O)(=O)c1ccc(NC(C)=O)cc1	-8	28%	3%	-5	4.1µM*
CCCCOc1ccc(CN2CCC(O)CC2)cc1	91*	57%	0%	37*	159%
SMILES	Shiga toxin inh	Pf growth 48h	LmPK inh	Cycloheximide cs	Pf growth 96h
CC(=O)Nc1ccc(OS(=O)(=O)c2ccc([N+](=O)[O-])cc2)cc1	1	13µM*	2%	6	1%
CCOc1ccc(NC(=S)NC23CC4CC(CC(C4)C2)C3)cc1	7	10µM*	-6%	1	21%
COCC1CCCCN1C(=O)c1cccc(OC2CCN(C(=O)C3CC3)CC2)c1 (stereo not given)	81*	?	-10%	50*	26%
CN(Cc1ccccc1)C(=O)CN1CCN(S(=O)(=O)c2ccc(Cl)c(Cl)c2)CC1	.	-23%	.	.	?
CC(=O)Nc1ccc(OC(=O)c2cc3ccccc3oc2=O)cc1	12	19%	1%	7	12µM*
Cc1ccc2cc(C(c3nnnn3Cc3ccccc3)N3CCc4ccccc43)c(=O)[nH]c2c1 (stereo not given)	-8	.	-5%	-4	6.6µM*
O=S(=O)(Nc1ccc(N2CCCCC2)cc1)c1ccc(F)c(F)c1	7	27%	2%	-2	5%

Assay outcomes deposited in PubChem by National Center for Advancing Translational Sciences (NCATS).
